Dicer inh = human Dicer pre-microRNA cleavage inhibition. Q9UPY3. cat-ELCCA pre-miR-21 Dicer processing, chemiluminescence; stronger effect = higher value. z-score at 25 µM. actives 6% (n = 47,000). AID 1347074; in the data active means z-score above about 3, passing the limit was not always enough;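 further: plate controls were vehicle for no effect and no enzyme for full effect; higher signal means more uncleaved substrate so more Dicer inhibition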
Target sequence (Q9UPY3 whole entry, looked up): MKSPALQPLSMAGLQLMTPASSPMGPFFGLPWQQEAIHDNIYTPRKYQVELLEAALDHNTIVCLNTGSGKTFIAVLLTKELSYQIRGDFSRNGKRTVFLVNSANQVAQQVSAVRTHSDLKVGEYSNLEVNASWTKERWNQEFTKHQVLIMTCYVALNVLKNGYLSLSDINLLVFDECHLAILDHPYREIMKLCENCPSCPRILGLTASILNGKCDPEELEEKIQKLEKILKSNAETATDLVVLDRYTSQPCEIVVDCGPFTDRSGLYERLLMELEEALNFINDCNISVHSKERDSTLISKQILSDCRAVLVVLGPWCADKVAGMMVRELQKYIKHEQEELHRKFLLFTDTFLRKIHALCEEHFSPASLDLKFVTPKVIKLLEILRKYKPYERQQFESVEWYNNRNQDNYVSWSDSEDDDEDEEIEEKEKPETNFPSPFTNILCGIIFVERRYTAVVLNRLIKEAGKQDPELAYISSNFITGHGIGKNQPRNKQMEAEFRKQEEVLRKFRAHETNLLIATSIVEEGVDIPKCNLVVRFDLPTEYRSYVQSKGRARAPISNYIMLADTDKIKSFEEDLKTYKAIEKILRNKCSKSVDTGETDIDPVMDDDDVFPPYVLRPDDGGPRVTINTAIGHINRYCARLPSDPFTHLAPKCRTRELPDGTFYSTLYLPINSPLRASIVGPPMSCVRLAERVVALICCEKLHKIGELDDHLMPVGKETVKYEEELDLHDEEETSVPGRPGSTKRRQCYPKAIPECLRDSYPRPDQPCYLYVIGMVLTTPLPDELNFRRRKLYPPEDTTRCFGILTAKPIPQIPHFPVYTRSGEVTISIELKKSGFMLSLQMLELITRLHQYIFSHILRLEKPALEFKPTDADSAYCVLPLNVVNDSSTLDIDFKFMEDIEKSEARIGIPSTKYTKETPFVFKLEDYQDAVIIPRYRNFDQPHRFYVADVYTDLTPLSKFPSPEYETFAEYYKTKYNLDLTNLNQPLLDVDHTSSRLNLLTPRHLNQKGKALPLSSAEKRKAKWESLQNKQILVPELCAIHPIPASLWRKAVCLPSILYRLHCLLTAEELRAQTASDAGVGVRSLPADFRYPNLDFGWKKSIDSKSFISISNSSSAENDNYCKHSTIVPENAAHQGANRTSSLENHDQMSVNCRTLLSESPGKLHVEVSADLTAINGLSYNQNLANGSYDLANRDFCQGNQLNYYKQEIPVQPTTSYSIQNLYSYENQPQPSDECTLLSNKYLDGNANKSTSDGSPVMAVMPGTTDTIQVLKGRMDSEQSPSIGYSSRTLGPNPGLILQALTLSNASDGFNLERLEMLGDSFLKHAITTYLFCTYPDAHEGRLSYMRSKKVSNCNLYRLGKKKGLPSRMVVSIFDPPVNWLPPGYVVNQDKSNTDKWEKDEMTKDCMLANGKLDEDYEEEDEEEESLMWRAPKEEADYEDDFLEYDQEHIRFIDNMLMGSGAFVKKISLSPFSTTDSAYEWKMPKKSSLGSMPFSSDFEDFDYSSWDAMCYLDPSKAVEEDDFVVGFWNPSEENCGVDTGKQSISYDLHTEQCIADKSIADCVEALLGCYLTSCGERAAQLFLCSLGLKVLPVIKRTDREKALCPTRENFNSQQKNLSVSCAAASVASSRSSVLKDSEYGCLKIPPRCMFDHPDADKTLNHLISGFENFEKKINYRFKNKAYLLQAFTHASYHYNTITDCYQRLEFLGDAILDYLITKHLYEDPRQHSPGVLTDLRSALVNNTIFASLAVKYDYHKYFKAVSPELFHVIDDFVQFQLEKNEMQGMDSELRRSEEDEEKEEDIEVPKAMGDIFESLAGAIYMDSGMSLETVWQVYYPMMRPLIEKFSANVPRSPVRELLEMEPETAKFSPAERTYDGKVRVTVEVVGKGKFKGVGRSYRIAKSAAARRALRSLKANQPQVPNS
Numbers without * were called inactive. This excerpt belongs to a sample that is enriched for hits.

SMILES | Dicer inh
CC(C)(C)C(=O)/C(C#N)=C/c1ccc(C(F)(F)F)cc1 | 3.2*
COc1cc2ccccc2cc1C(=O)Nc1nc2ccccc2s1 | -0.01
CCn1c(=O)n(CC)c2cc3nc4c(nc3cc21)C(=O)c1ccccc1-4 | 0.82
O=C(Cn1c(-c2cncs2)nc2ccccc21)Nc1ccc2c(c1)OCCO2 | 4.2*
Cn1c(=O)c2c(ncn2CC(=O)NC2CCSC2=O)n(C)c1=O (configuration not stated) | 1.4
COc1ccc(NS(=O)(=O)c2ccc3c(c2)[C@H]2C=CC[C@H]2[C@@H](c2cccc(OC)c2OC)N3)cc1 | 5.9
C(=N\Nc1ncnc2sc(-c3ccccc3)cc12)/c1ccncc1 | 2.8
CC(C)(C(=O)Nc1ccccc1)S(=O)(=O)c1ccc(C(F)(F)F)cn1 | -0.54
COC(=O)c1scc2c(Oc3ccccc3C(F)(F)F)cc(C(F)(F)F)nc12 | -1.1
CN1CCN(C(=O)CCC(=O)O)CC1 | -0.72
Cc1cccc(Cl)c1NC(=S)Nc1c(C)cccc1Cl | 0.44
COc1ccc(-c2nc(C#N)c(NCCN3CCOCC3)o2)cc1 | 0.37
Cn1c(=O)c2c(ncn2CC(O)CN2CCN(CCO)CC2)n(C)c1=O (configuration not stated) | 2.7
COc1ccc(C(=O)OCC(=O)c2ccc(Br)cc2)cc1OC | 0.14
COC(=O)c1sccc1N/N=C/c1ccc(F)cc1 | 0.01
CCc1cccc(C)c1N=C(C#N)C1=C(O)c2ccccc2C1=O | -1.9
O=C(CC1(O)C(=O)N(CCc2ccccc2)c2ccc(Br)cc21)c1ccco1 (configuration not stated) | 2.6
CSc1nc(-c2ccco2)nn1C(C)=O | -4.5
FC(F)(F)c1cccc(NC(=S)NN=C2CCCCCC2)c1 | 2.3
O=C(C1Cc2ccccc2C1)N1CCOCC1 | 7.3*
Cc1cc(C)c(S(=O)(=O)Nc2ccc(O)c(Sc3ncn[nH]3)c2)cc1C | 7.3*
O=C(NC(c1ccccc1)c1ccc2cccnc2c1O)c1ccccc1 (configuration not stated) | 6*
CC1CN(Cc2ccc3c(c2)OCO3)C(=O)C(=O)N1Cc1ccc2c(c1)OCO2 (configuration not stated) | 2.5
Fc1ccc(NC(=S)Nc2ccccc2)cc1 | -0.31
CCN(CC)c1ccc(Nc2nc(-c3ccc(O)cc3O)cs2)cc1 | 0.74
SMILES | Dicer inh
CCCCC1(COC(=O)Nc2cccc(Cl)c2)C(=O)N(c2ccccc2)N(c2ccccc2)C1=O | 1.8
CC(Oc1ccc(Cl)cc1Cl)C(=O)NNC(=S)Nc1ccccc1 (configuration not stated) | 0.74
Cc1cc(NC(=S)NN)ccc1Br | 4.1*
Cc1ccc(OCc2nc3ccc(N)cc3[nH]2)cc1 | 2.1
O=C(Nc1nnc(COc2ccc(Cl)cc2)s1)c1ccco1 | 4*
Cc1ccc(-c2noc(-c3ccco3)n2)cc1 | 0.03
COc1ccc2c(c1)c(=O)oc1cc3occ(-c4ccc(C)cc4)c3cc12 | -1
CCCc1[nH]nc2c1C(c1c(F)cccc1Cl)C(C#N)=C(N)O2 (configuration not stated) | 0.36
C/C(N)=N/C(=S)Nc1ccc(Cl)cc1 | 1.9
Cc1cc(C)cc(CC2CC(=O)N(CC(=O)O)C2=O)c1 (configuration not stated) | 2.2
O=c1c2cnn(-c3ccccc3)c2ncn1/N=C/c1ccc(Cl)cc1 | 0.07
NNC(=O)Nc1ccc(C(F)(F)F)cc1Cl | 0.71
Cc1cc(S(=O)(=O)NN(C)c2cccc(Cl)c2C#N)cc(C)c1F | -0.13
Cc1cc(C)cc(OC(=O)c2ccc(Cl)c(Cl)c2)c1 | 1.5
CN1CCN(c2ncc3c(=S)[nH]c(=S)[nH]c3n2)CC1 | -0.41
O=C(Nc1nnc(C2CC2)s1)c1ccccc1 | 0.18
CCCCN(c1nc(C)cc(OC)n1)S(=O)(=O)c1ccc(C)cc1 | 0.7
Cc1cc(C)cc(Sc2c([N+](=O)[O-])ncn2C)c1 | -5.6
CC1=NN(c2ccccc2)C(=O)/C1=C1/SC(C(=O)c2ccccc2)=NN1c1ccccc1 | 159
Cc1nc2c(=O)n(C)c3c(c(=O)n(C)c(=O)n3C)c2o1 | 4.8
Oc1ccccc1/C=N/Nc1nnc2c(n1)[nH]c1ccccc12 | 3.4*
CC1=C(C(=O)OCC2CCCO2)C(c2cccc(Oc3ccccc3)c2)C2=C(CCCC2=O)N1 (configuration not stated) | 1.1
CCS(=O)(=O)N1CCN(Cc2c[nH]c3ccccc23)CC1 | 3.5*
Cc1ccnc(Nc2nc(-c3c(C)nc4ccccn34)cs2)c1 | 3.1*
CCOc1cc(C)c(Cl)cc1S(=O)(=O)Nc1ccccn1 | 0.85
SMILES | Dicer inh
Cc1cccc(C)c1NC(=O)c1snnc1C | 0.06
CC(C)(C)C(=O)/C(C#N)=C/Nc1ccc(Cl)cn1 | -1.2
CCCCOC(=O)C1=C(C)NC2=C(C(=O)CCC2)C1c1cc(Br)c(O)c(OCC)c1 (configuration not stated) | 3.2*
Oc1cc2c(cc1C(c1ccc(C(F)(F)F)cc1)N1CCCCC1)OCO2 (configuration not stated) | 3.8*
CCN(CC)c1ccc(C2C3=C(CC(C)(C)CC3=O)Nc3ncnn32)cc1 (configuration not stated) | 2.2
c1ccc(-c2noc(-c3cccc4ccccc34)n2)nc1 | 1.3
O=C(Cc1c(F)cccc1Cl)NC(=O)Nc1ccc(F)c(Cl)c1 | 3.9*
Cc1ccc(C)n1-c1ccc(C(=O)NNS(=O)(=O)c2ccc(F)cc2F)cc1 | 1.8
COC(=O)c1ccc(C(F)(F)C(F)(F)c2ccc(C(=O)OC)cc2)cc1 | 0.5
Clc1cc(Br)cc(Cl)c1-n1cccc1 | 0.02
Nc1nc2c(c(=O)[nH]1)C(c1ccccc1Br)CC(=O)N2 (configuration not stated) | 1.3
COc1ccc(OCc2nnc(NC(=O)Nc3ccc(F)cc3)s2)cc1 | 1.9
Cc1ccc2c(c1)c(C)c(C)n2CC(O)CN1CCCCC1C (configuration not stated) | 3.6*
COc1ccccc1N1CCN(S(=O)(=O)c2cccc3ccccc23)CC1 | 3.3*
Nc1nc2nc(-c3ccc(OCc4ccccc4)cc3)cc(C(F)(F)F)n2n1 | 0.12
O=C(OCc1ccccc1)c1cnc(N2CCOCC2)nc1C(F)(F)F | -1.8
CCCS(=O)(=O)c1c(S(=O)(=O)CCC)c2ccc(C(N)=O)cn2c1C(=O)c1ccc(C)cc1 | 0.19
COC(=O)CN(c1nc(C)cc(OC)n1)S(=O)(=O)c1ccccc1 | 0.86
Cc1c(C)c(C)c(C(=O)c2ccccc2C(=O)O)c(C)c1C | 1.7
CS/C(Nc1ccccc1)=C(/C#N)S(=O)(=O)c1ccc(C)cc1 | 1.4
COc1ccc(-c2nnsc2NC(=O)c2ccccc2CO)cc1 | -0.04
CCOC(=O)/C(C#N)=C/NN(C)c1ccccc1[N+](=O)[O-] | -0.25
CN(C)S(=O)(=O)N(CC(=O)Nc1cccnc1)c1ccccc1 | 0.57
CC(C)(C)c1ccc(-c2nc3ccccc3c(=O)o2)cc1 | 1.4
Cn1c2ccccc2n2c(CCC(=O)O)c(-c3ccccc3)nc12 | -0.32
SMILES | Dicer inh
O=C(O)c1[nH]c2ccc([N+](=O)[O-])cc2c1-c1ccccc1 | 0.06
O=C(Nc1ccc(F)cc1F)N1CCN(Cc2ccccc2)CC1 | 3*
O=C(N/C=C/c1ccsc1)Nc1cccc(Cl)c1 | 1.7
CCOC(=O)C1=NOC2C(=O)N(c3ccc(F)cc3)C(=O)C12 (configuration not stated) | 1.3
Cn1c(=O)c2c(nc(Cl)n2Cc2ccccc2Cl)n(C)c1=O | 2.3
Cc1cc(NC(=O)CCCC(=O)O)no1 | 0.56

High-throughput results (PubChem)
